High-throughput results from PubChem.
Most compounds without a hit are left out; they make up all but 2.3% or so of the library.
TMEM16A inh = TMEM16A chloride channel inhibitors, primary screen, cell-based, HTS; Anoctamin-1 (Mus musculus), Q8BHY3; AID 588511, 2011; HEK293 TMEM16A/YFP iodide influx fluorescence, ionomycin; normalized B-score (activity score, 25-100; higher = stronger inhibition) at 10 µM; hit rate 1.2% among 310,000;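 active = ratio plate-corrected score three or more library SD toward inhibition, starting fluorescence score within five deviations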;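 also: score derived from kinetic fluorescence span divided by baseline fluorescence per well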
Target sequence (Q8BHY3 whole entry, looked up): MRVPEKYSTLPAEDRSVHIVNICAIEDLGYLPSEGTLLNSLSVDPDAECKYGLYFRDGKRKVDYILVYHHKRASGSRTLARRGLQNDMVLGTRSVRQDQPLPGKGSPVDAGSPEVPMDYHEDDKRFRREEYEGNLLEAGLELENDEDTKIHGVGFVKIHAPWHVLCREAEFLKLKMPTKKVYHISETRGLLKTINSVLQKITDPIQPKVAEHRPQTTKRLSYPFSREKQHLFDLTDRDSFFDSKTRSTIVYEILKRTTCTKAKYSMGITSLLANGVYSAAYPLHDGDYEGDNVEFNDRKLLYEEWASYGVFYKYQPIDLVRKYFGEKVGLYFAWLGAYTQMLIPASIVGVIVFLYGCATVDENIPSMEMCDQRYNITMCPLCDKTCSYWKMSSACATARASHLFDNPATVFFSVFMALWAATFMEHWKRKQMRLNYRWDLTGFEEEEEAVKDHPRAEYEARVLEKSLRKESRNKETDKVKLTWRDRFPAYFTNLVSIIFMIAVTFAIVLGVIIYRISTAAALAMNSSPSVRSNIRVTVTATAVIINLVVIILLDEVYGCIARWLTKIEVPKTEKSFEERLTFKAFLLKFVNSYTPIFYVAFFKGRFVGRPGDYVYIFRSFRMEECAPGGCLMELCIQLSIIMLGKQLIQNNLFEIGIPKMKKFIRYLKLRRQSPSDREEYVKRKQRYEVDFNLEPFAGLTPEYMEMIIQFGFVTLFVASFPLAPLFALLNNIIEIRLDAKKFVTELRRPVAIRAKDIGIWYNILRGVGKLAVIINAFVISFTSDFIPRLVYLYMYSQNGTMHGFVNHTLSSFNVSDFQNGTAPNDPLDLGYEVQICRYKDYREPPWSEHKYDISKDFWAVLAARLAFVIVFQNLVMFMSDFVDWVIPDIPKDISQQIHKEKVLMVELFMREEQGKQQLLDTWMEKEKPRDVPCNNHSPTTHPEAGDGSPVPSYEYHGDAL
CHT block = inhibitors of human choline transporter CHT; hit rate 0.86% among 310,000; CHT-expressing cells, membrane potential dye, choline response; active compounds read low; B-score at 10 µM; High affinity choline transporter 1 (Homo sapiens), Q9GZV3; AID 488975, 2010;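 active = B-score over 3 SD under the library average, and starting fluorescence ratio not unusually high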;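 also: choline stimulus applied at its EC90 after an EC20 pre-addition; B-score computed on integrated fluorescence ratio after choline addition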
ANO1 activ = TMEM16A chloride channel activators or potentiators, primary screen, cell-based, HTS; Anoctamin-1 (Mus musculus), Q8BHY3; HEK293 TMEM16A/YFP-H148Q/I152L, iodide quench fluorescence; active compounds read low; B-score at 10 µM; hit rate 0.3% among 340,000;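 active = fluorescence-ratio B-score plate-corrected deviation score at least 3 library SD below zero, with starting fluorescence score within 5 deviations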;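 also: channel opened by trigger with iodide after compound preincubation; score built on the fluorescence ratio of max minus min over baseline; more negative score means more quench and so TMEM16A activation or potentiation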
CHT allo act = CHT positive allosteric modulators, primary screen, cell-based, membrane potential dye, choline EC20 | CHT-expressing cells; active compounds read high; LV-AA mutant CHT in HEK293 cells | AID 488977, 2010 | hit rate 0.49% among 310,000 | High affinity choline transporter 1 (Homo sapiens), Q9GZV3 | B-score at 10 µM;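 active = initial fluorescence not abnormally high and integrated response B-score, plate-corrected, over 3 SD above library mean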
CHT act confirm = CHT activators, confirmation, cell-based, membrane potential dye, duplicate; shares compounds with CHT allo act; CHT-expressing cells, membrane potential dye fluorescence (FDSS); % of choline EC20–EC90 response window; HEK293 expressing CHT LV-AA mutant; choline added at its EC20; activation, % at 10 µM; hit rate 91% among 2,500; AID 504833, 2011;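 active = primary screen active, with duplicate mean activation above negative control mean plus 3 SD, cut at about 11% in these data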
HEK293 MP dye = membrane potential response in parental HEK293 cells, counter-screen for CHT activator project, cell-based, membrane potential dye. shares compounds with CHT allo act. membrane potential dye fluorescence (FDSS); measured after EC20 choline addition. ratio readout change at 10 µM, hits read low. hit rate 62% among 2,500;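 active = duplicate-averaged ratio beyond 3 SD from buffer wells, up or down, though filed actives are nearly all decreases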
An asterisk follows results filed as active.

Screening CCCOc1ccc(C(=O)CCC(=O)OCC(=O)Nc2cccc(S(N)(=O)=O)c2)cc1 returned ANO1 activ inactive.
Cc1ccc2nc(-c3ccccc3)c(-c3ccccc3)nc2c1 was read as TMEM16A inh inactive, CHT block inactive, ANO1 activ inactive and CHT allo act inactive.
`CC(C)c1ccc(NS(=O)(=O)c2ccc(Cl)nc2)cc1` gave TMEM16A inh inactive, CHT block inactive, ANO1 activ inactive and CHT allo act inactive.
`CCN(CC(=O)Nc1ccc2c(c1)OCO2)Cc1nc2ccccc2c(=O)[nH]1` gave TMEM16A inh inactive, CHT block inactive, ANO1 activ inactive and CHT allo act inactive.
For Cc1ccc(S(=O)(=O)c2cn(C)c3cc(N4CCN(C)CC4)c(F)cc3c2=O)c(C)c1 the results were TMEM16A inh inactive, CHT block inactive, ANO1 activ inactive, CHT allo act 9.1*, CHT act confirm 74* and HEK293 MP dye -84*.
For Cc1cc(C)n2nc(-c3cccnc3)nc2n1 the results were TMEM16A inh inactive, CHT block inactive, ANO1 activ inactive, CHT allo act inactive, CHT act confirm 48* and HEK293 MP dye -51*.
`Cc1ccccc1Nc1c(-c2ccc(N3CCOCC3)cc2)nc2cnccn12` gave TMEM16A inh inactive, CHT block inactive, ANO1 activ inactive, CHT allo act 9.4*, CHT act confirm 29* and HEK293 MP dye -55*.
`CCCNC(=O)c1ccc(CN2CCc3ccccc3C2)cc1` gave TMEM16A inh inactive, CHT block inactive, ANO1 activ inactive and CHT allo act inactive.
For COc1ccc(OCC(=O)N/N=C/c2cccn2-c2cccc(C(=O)O)c2)cc1 the results were ANO1 activ inactive.
`COCCNC(=O)/C(C#N)=C/c1c(N2CCCCCC2)nc2c(C)cccn2c1=O` gave TMEM16A inh inactive, CHT block inactive, ANO1 activ inactive and CHT allo act inactive.
Screening Cc1nc(Nc2ccc(S(N)(=O)=O)cc2)sc1-c1ccccc1 returned TMEM16A inh inactive, CHT block inactive, ANO1 activ inactive and CHT allo act inactive.
O=C(N/N=C/c1cc([N+](=O)[O-])ccc1O)c1ccncc1 was read as TMEM16A inh inactive, CHT block inactive, ANO1 activ inactive, CHT allo act inactive, CHT act confirm 36* and HEK293 MP dye -39*.
Screening CC(C)(C)OC(=O)NCCCCCc1nnc(SCc2cccc(F)c2)o1 returned TMEM16A inh 25*, CHT block inactive, ANO1 activ inactive, CHT allo act 8.3*, CHT act confirm -2 and HEK293 MP dye inactive.
Nc1nonc1N/N=C\c1ccccc1 was read as TMEM16A inh inactive, CHT block inactive, ANO1 activ inactive and CHT allo act inactive.
Screening CC(C)[C@H](NC(=O)c1ccccc1F)C(=O)NC1CCCCCCC1 returned ANO1 activ inactive.
CCN1CCN(c2cc3c(cc2F)c(=O)c(S(=O)(=O)c2ccccc2)cn3C)CC1 was read as TMEM16A inh inactive, CHT block inactive, ANO1 activ inactive, CHT allo act 8.4*, CHT act confirm 77* and HEK293 MP dye -99*.
Screening CN1C(=O)[C@@H]2C[C@@]3([C@@]45C[C@H]6C(=O)N(C)[C@@H](Cc7ccccc7)C(=O)N6[C@@H]4Nc4ccccc45)c4ccccc4N[C@H]3N2C(=O)[C@@H]1Cc1ccccc1 returned TMEM16A inh inactive, CHT block inactive, ANO1 activ inactive and CHT allo act inactive.
For CCC(=O)NCC(c1ccco1)N1CCN(c2ccc(OC)cc2)CC1 (stereo not given) the results were TMEM16A inh inactive, CHT block inactive, ANO1 activ inactive and CHT allo act inactive.
`CCCCC(c1nnnn1CC1CCCO1)N1CCN(c2cc(Cl)ccc2C)CC1` (stereo not given) gave ANO1 activ inactive.
CN1CCN(c2nc(-c3cccnc3)nc3ccccc23)CC1 was read as TMEM16A inh inactive, CHT block inactive, ANO1 activ inactive, CHT allo act 7.3*, CHT act confirm 42* and HEK293 MP dye -88*.
Cc1ccc(C(C(=O)NC2CCCC2)N(Cc2ccco2)C(=O)CCC(=O)Nc2cc(C)on2)cc1 (stereo not given) was read as TMEM16A inh inactive, CHT block inactive, ANO1 activ inactive, CHT allo act 6.4*, CHT act confirm -1 and HEK293 MP dye inactive.
O=C(c1ccc(S(=O)(=O)c2cccc(Cl)c2)c([N+](=O)[O-])c1)N1CCN(c2ccccn2)CC1 was read as TMEM16A inh inactive, CHT block inactive, ANO1 activ inactive, CHT allo act 8.5*, CHT act confirm 9 and HEK293 MP dye inactive.
Screening CC(=NCCCn1ccnc1)C1=C(O)c2ccccc2C1=O returned TMEM16A inh inactive, CHT block inactive, ANO1 activ inactive, CHT allo act inactive, CHT act confirm 29* and HEK293 MP dye -38*.
For Clc1ccc(Cn2ncc3c(N4CCCC4)ncnc32)cc1 the results were TMEM16A inh inactive, CHT block inactive, ANO1 activ inactive and CHT allo act inactive.
Screening COc1ccc(C)cc1Nc1n[n+](-c2ccccc2)c(-c2ccc(SC)cc2)s1 returned TMEM16A inh inactive, CHT block inactive, ANO1 activ inactive, CHT allo act 7.8*, CHT act confirm 46* and HEK293 MP dye inactive.
Cc1ccccc1C(=O)N=c1c(C#N)cc2c(=O)n3cccc(C)c3nc2n1Cc1ccco1 was read as TMEM16A inh inactive, CHT block inactive and CHT allo act inactive.
For COc1ccc(C(=O)C(CCC(CNC(C)(C)C)C(=O)c2ccc(OC)cc2)CNC(C)(C)C)cc1 (stereo not given) the results were TMEM16A inh inactive, CHT block inactive, ANO1 activ inactive, CHT allo act 6.6*, CHT act confirm 28* and HEK293 MP dye inactive.
Screening Cc1ccc(C(C)C)c(OCC(=O)Nc2ccc3c(c2)nc(CCN2CCCCC2)n3C)c1 returned TMEM16A inh inactive, CHT block inactive, ANO1 activ inactive, CHT allo act inactive, CHT act confirm 25* and HEK293 MP dye -27*.
Screening CCOC(=O)n1cc(C(=O)c2ccccc2O)cn1 returned TMEM16A inh inactive, CHT block inactive, ANO1 activ inactive, CHT allo act inactive, CHT act confirm 30* and HEK293 MP dye -38*.
